# Reference: ChEMBL document CHEMBL3433997, “St. Jude Leishmania screening dataset” (2016)
# Where “and” joins values, the source holds several entries; their conditions need not be identical. Identical values can stand only once.
# Key:
# Format in all cases: functional
# [1] = target: Solute carrier family 2, facilitated glucose transporter member 1 (Homo sapiens) (UniProt P11166); experiment: ST_JUDE_LEISH: Cytotoxicity at 2uM final concentration against transgenic Leishmania Mexicana promastigotes LmGLUT1 that are glucose transport deficient and complemented with the human glucose transporter GLUT1. Activity is measured by DNA content using SYBR green in vitro
# Chain of Solute carrier family 2, facilitated glucose transporter member 1 (Homo sapiens) (P11166 whole entry): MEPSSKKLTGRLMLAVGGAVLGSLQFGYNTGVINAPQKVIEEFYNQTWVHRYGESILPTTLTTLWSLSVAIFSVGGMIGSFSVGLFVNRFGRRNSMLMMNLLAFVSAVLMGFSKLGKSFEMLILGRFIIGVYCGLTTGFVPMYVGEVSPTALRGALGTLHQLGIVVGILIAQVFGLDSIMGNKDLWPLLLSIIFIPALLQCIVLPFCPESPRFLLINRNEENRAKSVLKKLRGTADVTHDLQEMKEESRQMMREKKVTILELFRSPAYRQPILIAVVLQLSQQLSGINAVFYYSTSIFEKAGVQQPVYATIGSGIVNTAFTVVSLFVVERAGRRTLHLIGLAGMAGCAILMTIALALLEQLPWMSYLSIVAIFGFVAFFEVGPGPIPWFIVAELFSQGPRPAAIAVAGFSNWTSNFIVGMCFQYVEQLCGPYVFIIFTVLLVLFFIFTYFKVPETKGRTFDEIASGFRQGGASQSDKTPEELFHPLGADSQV
# [2] = target: Hexose transporter 1 (Plasmodium falciparum) (UniProt O97467); experiment: ST_JUDE_LEISH: Cytotoxicity at 2uM final concentration against transgenic Leishmania Mexicana promastigotes LmPfHT that are glucose transport deficient and complemented with the Plasmodium falciparum hexose transporter. Activity is measured by DNA content using SYBR green in vitro
# [3] = target: Glucose transporter (Leishmania mexicana) (UniProt O61059); experiment: ST_JUDE_LEISH: Cytotoxicity at 2uM final concentration against transgenic Leishmania Mexicana promastigotes LmGT2 that are glucose transport deficient and complemented with the L. Mexicana glucose transporter 2. Activity is measured by DNA content using SYBR green in vitro
smiles,measurement,setting,value
COc1ccc(CN2CCN(CCOC(c3ccccc3)c3ccc(Cl)cc3)CC2)c(O)c1 (stereo unspecified),inhibition,[1],9.85%
same,inhibition,[2],10.7%
same,inhibition,[3],6.46%
O=C(/C=C/c1ccc(Cl)c(Cl)c1)N1CCC(CN2CCC(c3c[nH]c4ccc(O)cc34)CC2)CC1,inhibition,[1],1.04%
same,inhibition,[2],-0.44%
same,inhibition,[3],4.21%
COC(=O)c1ccc(CC(C)NCC(O)c2ccc3ccc4ccccc4c3c2)cc1 (stereo unspecified),inhibition,[1],3.1%
same,inhibition,[2],1.22%
same,inhibition,[3],3.14%
CC(=O)N(Cc1cccc(-c2ccc(CNCCc3ccccc3)cc2)c1)C1CCN(Cc2ccccc2)CC1,inhibition,[1],4.3%
same,inhibition,[2],5.39%
same,inhibition,[3],2.97%
O=C(NC1CCN(CCc2c[nH]c3ccc(F)cc23)CC1)c1ncc(-c2ccccc2)[nH]1,inhibition,[1],4.04%
same,inhibition,[2],4.4%
same,inhibition,[3],3.98%
COC(=O)c1ccc(CC(C)NCC(O)c2cccc(C(F)(F)F)c2)cc1 (stereo unspecified),inhibition,[1],2.79% and 2.21% and 1.58%
same,inhibition,[2],-0.93% and 1.17% and 2.06%
same,inhibition,[3],2.89% and 0.72% and 2.04%
O=C(/C=C/c1ccc(Cl)c(Cl)c1)NCC1CCC(CN2CCC(c3c[nH]c4ccccc34)CC2)CC1 (stereo unspecified),inhibition,[1],2.37%
same,inhibition,[2],-3.01%
same,inhibition,[3],1.76%
O=C1Nc2cccc3c2C1(CCCCCN1CC=C(c2c[nH]c4ccccc24)CC1)CCC3 (stereo unspecified),inhibition,[1],14.1%
same,inhibition,[2],10.6%
same,inhibition,[3],12.8%
O=C(/C=C/c1ccc(Cl)cc1Cl)NC1CCC(CN2CCC(c3c[nH]c4ccccc34)CC2)CC1 (stereo unspecified),inhibition,[1],10.9%
same,inhibition,[2],13.1%
same,inhibition,[3],9.99%
CC(C)CNCc1cccc(-c2ccc(CN(C(=O)NC3CCCCC3)C3CCN(Cc4ccccc4)CC3)cc2)c1,inhibition,[1],4.72%
same,inhibition,[2],5.99%
same,inhibition,[3],5.84%
CNCCCN(C)C(=O)Oc1c(Br)c(C)nc(C)c1-c1ccc(Oc2ccc(OC(F)(F)F)cc2)cc1,inhibition,[1],-0.18%
same,inhibition,[2],-3.25%
same,inhibition,[3],-1.27%
COc1ccc(C=CC(=O)NC2CCC(CN3CCC(c4c[nH]c5ccccc45)CC3)CC2)cc1OC (stereo unspecified),inhibition,[1],2.26% and 2.87%
same,inhibition,[2],0.82% and 2.73%
same,inhibition,[3],-1.08% and -3.42%
COc1ccc(C(=O)c2ccc3[nH]cc(C4=CCN(C)CC4)c3c2)cc1,inhibition,[1],-0.74%
same,inhibition,[2],-1.41%
same,inhibition,[3],0.07%
O=C(CNC1CCCCC1)c1ccc(O)c(O)c1,inhibition,[1],75.2%
same,inhibition,[2],87.1%
same,inhibition,[3],77.4%
CC[C@H]1CN2CC[C@H]1C[C@H]2[C@H](O)c1cc(-c2ccc(C)cc2)nc2ccc(OC)cc12,inhibition,[1],1.44%
same,inhibition,[2],0.47%
same,inhibition,[3],-0.1%
O=C(/C=C/c1cccc(Cl)c1)NC1CCC(CN2CCC(c3c[nH]c4ccccc34)CC2)CC1 (stereo unspecified),inhibition,[1],2.39% and 2.9%
same,inhibition,[2],2.82% and 1.43%
same,inhibition,[3],-0.58% and 2.44%
CC[C@H]1CN2CC[C@H]1C[C@H]2[C@H](O)c1cc(-c2cccc(Cl)c2)nc2ccc(OC)cc12,inhibition,[1],9.7%
same,inhibition,[2],9.03%
same,inhibition,[3],10.7%
COC(=O)c1ccc(CC(C)NCC(O)c2ccc(F)c(Cl)c2)cc1 (stereo unspecified),inhibition,[1],0.56%
same,inhibition,[2],0.78%
same,inhibition,[3],2.31%
CC[C@H]1CN2CC[C@H]1C[C@H]2[C@H](O)c1cc(-c2ccccc2C(F)(F)F)nc2ccc(OC)cc12,inhibition,[1],0.61%
same,inhibition,[2],1.6%
same,inhibition,[3],-1.22%
CC(=O)Nc1ccc(CN2CCC(N(C)c3cc(NC(=O)c4cccc(F)c4)ccn3)CC2)cc1,inhibition,[1],-0.4%
same,inhibition,[2],-0.05%
same,inhibition,[3],0.23%
COCCNCc1cccc(-c2ccc(CN(C(=O)NC3CCCCC3)C3CCN(Cc4ccccc4)CC3)cc2)c1,inhibition,[1],7.28%
same,inhibition,[2],3.57%
same,inhibition,[3],2.09%
O=C(/C=C/c1ccsc1)NC1CCC(CN2CCC(c3c[nH]c4ccccc34)CC2)CC1 (stereo unspecified),inhibition,[1],1.44%
same,inhibition,[2],-2.35%
same,inhibition,[3],-0.88%
CCCCCCCn1c(=O)c(C(=O)Nc2c(C)cccc2C)c(O)c2ccccc21,inhibition,[1],2.89%
same,inhibition,[2],1.98%
same,inhibition,[3],3.35%
CN1CC=C(c2c[nH]c3ccc(OCc4ccccc4)cc23)CC1,inhibition,[1],16.2%
same,inhibition,[2],14.4%
same,inhibition,[3],14.7%
CC(=O)C1(c2ccccc2)CCN(CCC2(c3ccc(Cl)c(Cl)c3)CN(C(=O)Nc3cc(F)cc(F)c3)CCO2)CC1 (stereo unspecified),inhibition,[1],2.31%
same,inhibition,[2],2.4%
same,inhibition,[3],-0.62%
COc1ccc(OC)c(C(O)C(C)NCc2cc(Cl)ccc2O)c1 (stereo unspecified),inhibition,[1],0.78%
same,inhibition,[2],1.14%
same,inhibition,[3],1.94%
O=C(Nc1ccc(Cl)c(Cl)c1)N1CCC(CN2CCC(c3c[nH]c4ccccc34)CC2)CC1,inhibition,[1],6.13%
same,inhibition,[2],5.01%
same,inhibition,[3],4.11%
CCOC(C(=O)OCC1CCCN1C)(c1ccccc1)c1ccccc1 (stereo unspecified),inhibition,[1],1.35%
same,inhibition,[2],-0.09%
same,inhibition,[3],0.01%
O=C(NC1CCN(CC2(c3ccc(Cl)cc3)CCC2)CC1)c1cc[nH]n1,inhibition,[1],1.71%
same,inhibition,[2],-0.69%
same,inhibition,[3],-1.02%
CCCCc1ccc2[nH]cc(C3=CCN(C)CC3)c2c1Br,inhibition,[1],0.79%
same,inhibition,[2],-0.14%
same,inhibition,[3],2.44%
Cc1cc(N(C)C2CCN(C)CC2)nc(Nc2ccc(Cl)cc2)n1,inhibition,[1],2.63%
same,inhibition,[2],-2.68%
same,inhibition,[3],-0.95%
CN(c1cc(NC(=O)c2ccc(F)cc2)ccn1)C1CCN(Cc2cccc(C#N)c2)CC1,inhibition,[1],3.24%
same,inhibition,[2],-2.19%
same,inhibition,[3],5.14%
